Assay results taken from PubChem BioAssay (NCI).
This is part of a sample that, as a whole, favours compounds with a hit. Of some 79,000 tested, about 15% had one in any assay. Values without a mark were called inactive. Calls of active or inactive are those of the source. Cut-off read from the data, not from the text of the source: active = growth inhibition above about 70%; inactive = the rest.

Experiments:
[1] = NCI Yeast Anticancer Drug Screen. Data for the rad50 strain (AID 155);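 note: 0% = growth of vehicle-only cultures of the same strain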; conditions: S. cerevisiae rad50 strain growth inhibition, hits give high values
In short: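 Readout: growth inhibition relative to vehicle-treated cultures. Compound exposure was carried out in a genetically defined yeast strain deficient in DNA damage repair.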

[2] = NCI Yeast Anticancer Drug Screen. Data for the mec2-1 strain (AID 157); conditions: S. cerevisiae mec2-1 strain, hits give high values
In short: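 Readout is yeast growth inhibition, normalised to vehicle-treated controls, in the mec2-1 strain exposed to compound.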

[3] = NCI Yeast Anticancer Drug Screen. Data for the sgs1 mgt1 strain (AID 161);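 note: 0% = growth of cultures given vehicle only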; conditions: S. cerevisiae sgs1 mgt1 strain, hits give high values
In short: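 Growth of a repair-deficient yeast mutant was monitored after compound treatment and expressed as inhibition relative to vehicle-treated cultures.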

[4] = NCI Yeast Anticancer Drug Screen. Data for the cln2 rad14 strain (AID 165);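 note: 0% = growth equal to vehicle treated cultures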; conditions: S. cerevisiae cln2 rad14 strain, hits give high values
In short: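 Relative to vehicle controls, growth inhibition of compound-treated cln2 rad14 yeast was recorded.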

[5] = NCI Yeast Anticancer Drug Screen. Data for the bub3 strain (AID 167); conditions: S. cerevisiae bub3 mutant strain, hits give high values
In short: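 Readout: yeast growth inhibition, expressed relative to vehicle-only wells. The test organism is a mutant strain from a panel with lesions in DNA repair or checkpoint genes.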

[6] = NCI Yeast Anticancer Drug Screen. Data for the mlh1 rad18 strain (AID 175); conditions: S. cerevisiae mlh1 rad18 strain growth inhibition, hits give high values
In short: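 Test agents were incubated with a yeast strain of defined genotype (DNA damage repair defect). Inhibition of growth was derived by comparison with vehicle-exposed cultures.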

[7] = at 5.0 µM (retest, dose inferred, filed as 0.5)
[8] = at 50.0 µM (retest, dose inferred, filed as 5.0)

Row | Compound | growth inhibition [1, 7] | growth inhibition [1, 8] | growth inhibition ([1]; at 50.0 µM) | growth inhibition [2, 7] | growth inhibition [2, 8] | growth inhibition ([2]; at 50.0 µM) | growth inhibition [3, 7] | growth inhibition [3, 8] | growth inhibition ([3]; at 50.0 µM) | growth inhibition [4, 7] | growth inhibition [4, 8] | growth inhibition ([4]; at 50.0 µM) | growth inhibition [5, 7] | growth inhibition [5, 8] | growth inhibition ([5]; at 50.0 µM) | growth inhibition [6, 7] | growth inhibition [6, 8] | growth inhibition ([6]; at 50.0 µM)
1 | Clc1cccc(Cl)c1C(Nc1nncs1)Nc1nncs1 | 0% | 85% (active) | 93.2% (active) | -9% | 51% | 79.8% (active) | 0% | 55% | 88.2% (active) | 8% | 42% | 72.9% (active) | -11% | 56% | 53% | 0% | 94% (active) | 97.3% (active)
2 | Cc1ccc(/C=N\NC(=S)N/N=C/c2ccc(C)cc2)cc1 | -6% | 98% (active) | 30.3% | 2% | 99% (active) | 40% | 2% | 99% (active) | 74.8% (active) | -43% | 98% (active) | 20% | -4% | 99% (active) | 94.5% (active) | 0% | 98% (active) | 59%
3 | CC([C@H]1CCC2C3CCC4CC5(CC[C@]4(C)C3CC[C@@]21C)c1ccccc1C(=O)N5C)N(C)C (some centres not stated) | -11% | 81% (active) | 83.3% (active) | -11% | 55% | 89.4% (active) | 11% | 87% (active) | 89.6% (active) | 14% | 85% (active) | 73.3% (active) | 6% | 83% (active) | 86.5% (active) | 18% | 84% (active) | 78.2% (active)
4 | O=c1nc(-c2ccccc2)cc(-c2ccccc2O)[nH]1 | -11% | 93% (active) | 44.1% | -1% | 25% | 16.3% | -1% | 40% | 30.4% | 19% | 61% | 33.8% | 0% | 87% (active) | 16.9% | 1% | 68% | 33.5%
5 | CC(=O)Nc1[c-]cccc1.CC(=O)Nc1[c-]cccc1.CC(=O)O.CC(=O)O.[Pd].[Pd] | 2% | 31% | 79.8% (active) | -1% | 51% | 87.2% (active) | 17% | 89% (active) | 92.5% (active) | -7% | 25% | 45.1% | -4% | 31% | 58.7% | -1% | 55% | 95.8% (active)
6 | Nc1ccc(C(=O)N/C(=C\C=C\c2ccco2)c2nc3c4c(ccc3[nH]2)C(=O)c2ccccc2C4=O)cc1 | 23% | 75% (active) | 90.8% (active) | 1% | 28% | 62.1% | 3% | 35% | 74.8% (active) | 0% | 9% | 44.7% | 2% | 22% | 31.9% | 10% | 12% | 90.5% (active)
7 | COc1ccc2c(c1OC)OCC2C (configuration not stated) | 3% | 68% | 86.5% (active) | 0% | 38% | 71% (active) | 1% | 56% | 37.6% | -4% | 57% | 57.4% | 2% | 71% (active) | 87.1% (active) | -4% | 67% | 43.2%
8 | C=CCOCC(C)OC(=O)C(C)C (configuration not stated) | -162% | -158% | 55.7% | -46% | -52% | -6.9% | -63% | -63% | 18.3% | -60% | -62% | 49% | -71% | -78% | 11.8% | -140% | -117% | 63.2%
9 | O=C1/C(=C/c2cccc([N+](=O)[O-])c2)CCCc2ccccc21 | 4% | 92% (active) | 73.5% (active) | 7% | 94% (active) | 68.8% | 13% | 94% (active) | 83.2% (active) | -5% | 91% (active) | 70.7% (active) | 20% | 94% (active) | 84.8% (active) | 9% | 93% (active) | 75.9% (active)
10 | COc1ccc(C(=O)c2ccc([N+](=O)[O-])cc2)cc1 | -1% | -19% | -4.55% | 7% | -9% | -12.2% | 3% | 0% | -3.8% | -15% | -47% | 53.4% | 9% | -17% | 17.5% | 13% | 0% | -21.6%
11 | O=C1CC(O)C=C1Nc1ccc(Cl)cc1 (configuration not stated) | 3% | 14% | 98.8% (active) | -3% | 29% | 98.2% (active) | -6% | 4% | 98.7% (active) | -8% | -8% | 98.5% (active) | -9% | -22% | 97.8% (active) | 0% | 7% | 98.5% (active)
12 | C=C(Br)CN1CCC2(c3ccccc3)C(O)C([Se]c3ccccc3)CCC12 (configuration not stated) | 85% (active) | 85% (active) | 83.1% (active) | 78% (active) | 78% (active) | 84% (active) | 81% (active) | 81% (active) | 78% (active) | 80% (active) | 80% (active) | 83.3% (active) | 84% (active) | 84% (active) | 84.8% (active) | 89% (active) | 89% (active) | 82.8% (active)
13 | Cc1ccc(-n2c(CSc3ccc(Cl)cc3)nnc2SCc2nc3ccccc3[nH]2)cc1 | -22% | 8% | 46.9% | -16% | -9% | 73.1% (active) | -28% | 7% | 42.7% | -4% | 5% | 70.5% (active) | 1% | -3% | 3.9% | 2% | -4% | 66.6%
14 | CC(=O)Nc1ccc(C(=O)NN2C(=O)C(Cl)C2c2cc(Br)cc(Br)c2O)cc1 (configuration not stated) | 20% | -5% | -18% | -6% | 5% | -25.1% | -1% | -7% | -23.4% | 0% | 12% | 2% | -17% | -11% | 0.85% | 7% | 26% | -35%
15 | CC(C)[C@@H]1CC[C@@H](C)C[C@H]1OC(=O)NN | -8% | 72% (active) | 89.5% (active) | -30% | 53% | 90.3% (active) | -8% | 70% (active) | 91.2% (active) | 1% | -2% | 59.6% | 6% | 84% (active) | 80.5% (active) | -6% | 68% | 95.3% (active)
16 | OCC(c1ccccc1)[P+](c1ccccc1)(c1ccccc1)c1ccccc1 (configuration not stated) | 2% | 34% | 79.2% (active) | -8% | 45% | 49.9% | -9% | 0% | 74.3% (active) | -42% | -1% | 31.9% | 0% | 13% | 26.3% | -14% | 5% | 59.6%
17 | CC12C(=O)OC(=O)C1C1c3ccccc3C2c2ccccc21 (configuration not stated) | 71% (active) | 99% (active) | 89.7% (active) | 82% (active) | 99% (active) | 89.5% (active) | 26% | 90% (active) | 89.3% (active) | 51% | 95% (active) | 86.8% (active) | 54% | 90% (active) | 89.5% (active) | 76% (active) | 99% (active) | 88% (active)
18 | CCCCCCCCCCCCCCCCOCC(Cl)COP(=O)(O)OP(=O)(O)OCC1OC(n2cc(C)c(=O)[nH]c2=O)CC1O (configuration not stated) | 27% | 99% (active) | 86% (active) | 30% | 94% (active) | 59.6% | 90% (active) | 99% (active) | 93% (active) | 22% | 85% (active) | 63.1% | 50% | 97% (active) | 79.5% (active) | 67% | 97% (active) | 84.7% (active)
19 | O=C1C(Cl)=C(N2C(=O)CCC2=O)C(=O)c2ccccc21 | 77% (active) | 98% (active) | 87.6% (active) | 99% (active) | 99% (active) | 90.4% (active) | 99% (active) | 100% (active) | 91.6% (active) | 94% (active) | 99% (active) | 89.4% (active) | 100% (active) | 99% (active) | 88.9% (active) | 72% (active) | 98% (active) | 89% (active)
